Compound activity as filed in PubChem BioAssay.
An excerpt weighted towards active compounds, which were near 28% of everything screened.
CYP2C9 act = activators of human CYP2C9. P11712. recombinant CYP2C9, luciferin-H conversion, luminescence; active compounds read high; factor 1 = untreated enzyme, 0 = blocked. activation factor at 5 µM. actives 1.4% (n = 96,000). AID 1024;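 active means activation factor of 2 or more for CYP2C9 at a 5 µM dose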;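 further: 0 = sulfaphenazole-blocked wells and 1 = vehicle-only wells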
Target sequence (P11712 whole entry, looked up): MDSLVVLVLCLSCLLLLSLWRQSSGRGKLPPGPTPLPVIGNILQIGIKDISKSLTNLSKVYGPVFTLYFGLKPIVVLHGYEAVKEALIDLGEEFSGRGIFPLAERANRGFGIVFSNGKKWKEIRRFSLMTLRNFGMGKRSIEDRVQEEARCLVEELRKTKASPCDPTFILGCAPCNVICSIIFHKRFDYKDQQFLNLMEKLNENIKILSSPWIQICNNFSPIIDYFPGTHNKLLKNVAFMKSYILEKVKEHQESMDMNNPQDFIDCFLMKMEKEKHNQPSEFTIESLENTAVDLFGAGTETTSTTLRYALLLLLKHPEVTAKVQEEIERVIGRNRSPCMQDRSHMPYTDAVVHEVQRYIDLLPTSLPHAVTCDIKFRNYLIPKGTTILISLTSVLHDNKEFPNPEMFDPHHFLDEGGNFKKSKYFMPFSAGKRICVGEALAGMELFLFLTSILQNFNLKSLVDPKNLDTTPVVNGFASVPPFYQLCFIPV
CYP2C19 inhib = inhibitors of human CYP2C19. CYP2C19 Supersomes, luciferin-H EGE luminescence, 30 min. actives 21% (n = 96,000). inhibition, % at 5 µM. AID 778. P33261;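 active means CYP2C19 inhibition above a set limit at 5 µM in the primary screen, cut at about 50% in these data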;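 further: plate controls were negative control wells for no effect and 2.5 mM tranylcypromine positive control for full effect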
CYP2C9 inh = human CYP2C9 inhibition. P11712. actives 20% (n = 96,000). AID 777. inhibition, % at 5 µM. CYP2C9 Supersomes, luciferin-H conversion, luminescence;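 active means blocking of liver enzyme CYP2C9 beyond about 50% at 5 µM, limit read from the data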
CD11b adhes enh = enhancers of human CD11b/CD18 binding to fibrinogen; P05107+P11215; K562 CD11b/CD18 adhesion to fibrinogen, ATPlite luminescence; activation, % at 10 µM; actives 0.07% (n = 93,000); AID 1499;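 active means 10 µM primary screen giving 50% or more activity, confirmed by 40% or more on retest at that dose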
Mac1 fbg inh = CD11b/CD18-fibrinogen binding inhibition; P05107+P11215; K562 CD11b/CD18 adhesion to fibrinogen, ATPlite luminescence; Mn2+ added to activate the integrin; inhibition, % at 10 µM; actives 0.54% (n = 93,000); AID 1497;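 active means primary inhibition of 50% or more at 10 µM, then 40% or more on retest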
CYP2C19 act = increases human CYP2C19 enzyme activity; P33261; recombinant CYP2C19, luciferin-H EGE luminescence; active compounds read high; 0 = fully inhibited enzyme, 1 = untreated enzyme; activation factor at 5 µM; 96,000 tested, under 10 active; AID 1025;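 active means activation factor of at least 2 at 5 µM in the primary screen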;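 further: 0 = wells with 2.5 mM tranylcypromine and 1 = vehicle-only wells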
* hit, by the source's call; . = no result given.

SMILES | CYP2C9 act | CYP2C19 inhib | CYP2C9 inh | CD11b adhes enh | Mac1 fbg inh | CYP2C19 act
O=C(O)CC12C[C@H]3C[C@@H](C1)CC(n1ncc(N4CCN(c5ccccc5)CC4)c(Cl)c1=O)(C3)C2 | . | . | . | 0.7 | 16.2 | .
COc1ccccc1C1SCCN1S(=O)(=O)c1cccc(C(F)(F)F)c1 (stereo not drawn) | 1.6 | 31.0 | -63.4 | 4.2 | 22.6 | 0.7
N#Cc1cccc(NC(=O)CCn2ccnc2)c1 | 0.1 | 95.4* | 87.0* | 4.2 | -29.3 | 0
O=c1ccc2cc3c([nH]c4ccc(Br)cc43)oc-2c1O | 1 | 7.9 | -0.9 | 4.3 | -23.6 | 0.9
Cc1ccc(NS(=O)(=O)c2ccc(Cl)c(C(=O)O)c2)cc1S(=O)(=O)N1CCOCC1 | . | . | . | -1.8 | -18.4 | .
COc1cccc(-c2nc(CS(=O)(=O)CC(=O)NCCCN3CCc4ccccc4C3)c(C)o2)c1 | 0.8 | 10.5 | 15.5 | -4.7 | 9.7 | 0.9
CCOC(=O)C1CCN(C(=O)C2CC(=O)N(c3ccc(C)cc3)C2)CC1 (stereo not drawn) | 0.9 | 8.6 | 11.8 | 3.5 | -15.5 | 0.9
Oc1ccc(C=Nc2ccccc2-c2nc3ccccc3[nH]2)cc1 | . | . | . | -1.7 | 24.9 | .
OCCCc1nc2n(n1)C(c1cccs1)C=C(c1ccccc1)N2 (stereo not drawn) | 0 | 58.1* | 96.2* | -1.9 | 0.2 | 0.4
CC(C)OC(=O)CSc1nnc(-c2cnccn2)n1Cc1ccco1 | 0.7 | -11.5 | 25.2 | -2.8 | -3.5 | 1.1
Nn1c(SCC(=O)NC2CCCc3ccccc32)nnc1-c1cccs1 (stereo not drawn) | 0.5 | 40.3 | 48.5 | -5.0 | -2.8 | 0.6
CCOC(=O)N1CCN(C(=O)C2CCN(S(=O)(=O)c3c(C)cc(C)cc3C)CC2)CC1 | 3.4* | 22.5 | -240.7 | 2.3 | -35.4 | 0.8
Cc1ccc(C2C3=C(CCCC3=O)Nc3nc(SCC(=O)NCc4ccco4)[nH]c(=O)c32)cc1 (stereo not drawn) | 1 | -15.5 | 0.7 | . | . | 1.2
Cc1ccc(C(=O)Oc2cc(C)n(C)c(=O)c2)cc1 | 1 | 0.2 | -0.6 | 4.4 | -7.3 | 1
COc1ccc(C2c3c(oc4ccc(Cl)cc4c3=O)C(=O)N2Cc2ccco2)cc1OC (stereo not drawn) | 0.8 | 5.4 | 17.6 | 92.5 | 13.5 | 0.9
CSCCC(C(=O)O)N1C(=O)c2ccc(C(=O)O)cc2C1=O (stereo not drawn) | 1.1 | 87.1* | -6.2 | -0.8 | 9.8 | 0.1
COc1cc(C2C(C(=O)c3ccco3)=C(O)C(=O)N2CCc2ccccc2)ccc1O (stereo not drawn) | 0.5 | 7.1 | 53.5* | -2.5 | -16.2 | 0.9
CCCCNC(=O)c1onc(CCl)c1C(=O)OC | 1.1 | 15.1 | -7.5 | -1.3 | 13.0 | 0.8
CC(=O)Nc1ccc(S(=O)(=O)N2CCCN(S(=O)(=O)c3ccc(C)cc3)CC2)cc1 | 0.6 | 28.8 | 42.7 | -6.4 | 19.1 | 0.7
CCOc1cc(S(=O)(=O)Nc2ccccc2CC)ccc1Cl | 1.8 | 81.7* | -84.8 | -0.6 | 12.3 | 0.2
N/C(CCN1CCCCC1)=N/O | 1.1 | -1.1 | -10.6 | 4.0 | -1.2 | 1
O=C(Nc1ccc(Cl)cc1)N1CCSCC1 | 0.9 | 60.5* | 13.2 | -7.3 | -6.3 | 0.4
CCOC(=O)N1CCC(NC(=O)c2ccc3c(=O)n4c(nc3c2)CCCC4)CC1 | 0.7 | 2.0 | 29.3 | -4.1 | -9.4 | 1
O=c1c2ccsc2ncn1Cc1ccc(Cl)cc1 | 0.5 | 61.2* | 54.0* | . | . | 0.4
Cc1ccc(-n2nc(C)c3c2OC(N)=C(C#N)C3c2ccncc2)cc1 (stereo not drawn) | 0.8 | 42.5 | 15.9 | 2.7 | -0.7 | 0.6
SMILES | CYP2C9 act | CYP2C19 inhib | CYP2C9 inh | CD11b adhes enh | Mac1 fbg inh | CYP2C19 act
Cc1nc2ccccn2c1/C(O)=C1\C(=O)C(=O)N(CCN2CCOCC2)C1c1ccncc1 (stereo not drawn) | 0.9 | 5.6 | 7.3 | 10.0 | -10.9 | 0.9
CCOC(=O)c1c(-c2ccccc2)nc2ccccn12 | 0.9 | -0.8 | 13.7 | . | . | 1
CCCNC(=O)C1CNc2ccccc2O1 (stereo not drawn) | 1 | -8.3 | -3.2 | -5.2 | 4.5 | 1.1
COc1ccc2[nH]c(=O)c(CN(Cc3ccccc3OC)Cc3nnnn3CC3CCCO3)cc2c1 (stereo not drawn) | 0.6 | 69.9* | 40.8 | -2.9 | -0.3 | 0.3
Cc1ccc(S(=O)(=O)c2c(N)n(/N=C/c3ccco3)c3nc4ccccc4nc23)cc1C | 0.5 | 22.9 | 50.8* | 10.7 | 1.4 | 0.8
COc1ccc(OC)c(S(=O)(=O)Nc2ccc(C(C)=O)cc2)c1 | 0.6 | 47.1 | 43.8 | -5.7 | -11.4 | 0.5
CN1C2CCC1/C(=C\c1ccccc1)C(=O)/C2=C\c1ccccc1 | 2.2* | 40.3 | -124.2 | . | . | 0.6
O=c1[nH]nc(Sc2ncnc3sccc23)n1CCc1ccccc1 | 0.8 | 80.3* | 24.9 | -3.9 | 0.6 | 0.2
CCOc1ccc(NC(=O)CC2C(=O)N(C)C(=S)N2Cc2ccco2)cc1 (stereo not drawn) | . | . | . | -0.1 | 4.2 | .
Cc1nn(C)c(=O)n1-c1ccc(Oc2ccccc2)cc1 | 0.1 | 22.4 | 91.4* | 1.1 | -1.1 | 0.8
Cn1c(=O)n(Cc2ccc(F)cc2)c(=O)c2c1nc1n2CCCN1Cc1ccccc1 | 0.1 | 96.0* | 85.9* | . | . | 0
COc1ccccc1OCC(=O)N(Cc1nc(-c2ccccc2)no1)C1CCCCC1 | 0.6 | 46.0 | 43.8 | 10.6 | -2.6 | 0.5
O=C(COC(=O)c1cnccn1)c1ccccc1 | 0.2 | 8.5 | 81.7* | -3.8 | 5.4 | 0.9
CCC(=O)NC(c1ccc([N+](=O)[O-])cc1)c1c(O)ccc2ccccc12 (stereo not drawn) | 0.5 | 94.4* | 54.3* | -3.0 | -0.6 | 0.1
CCc1ccc(-n2nc3ccc(NC(=O)c4ccc5c(c4)OCO5)cc3n2)cc1 | 0.9 | 6.0 | 13.2 | 1.2 | -6.8 | 0.9
O=C(Cc1cccs1)Nc1nnc(SCc2cccc3ccccc23)s1 | . | . | . | 54.9 | -19.5 | .
CC(=O)Nc1ccc2oc(-c3ccccc3Br)nc2c1 | 0.3 | 27.2 | 72.6* | -3.4 | 11.8 | 0.7
C=CCn1c(Cc2cccs2)nnc1SCC(=O)Nc1ccc(OC)c(OC)c1 | 0.9 | 15.7 | 9.4 | . | . | 0.8
c1nc2nc3c(c(N4CCOCC4)n2n1)CCCC3 | 1 | 0.6 | -2.8 | -3.3 | 1.8 | 1
Nc1c(S(=O)(=O)c2ccccc2)c2nc3ccccc3nc2n1/N=C/c1ccco1 | 0.8 | 8.2 | 20.8 | -1.7 | -15.4 | 0.9
Cn1nc(-c2ccc(OCC(=O)Nc3ccccc3)cc2)c2ccccc2c1=O | 0.3 | 81.4* | 67.9* | 0.8 | -5.7 | 0.2
COC(=O)c1c(-c2ccc(OC)c(OC)c2)csc1N | 0.5 | 60.1* | 45.5 | -4.0 | -3.4 | 0.4
O=C1C2C(C(=O)N1/N=C/c1ccco1)C1C=CC2C12CC2 (stereo not drawn) | 0.9 | 99.1* | 7.1 | 4.6 | -57.7 | 0
